The results in this text go back to PubChem BioAssay (NCI).

The panel holds about 79,000 compounds, 15% with a hit somewhere; the sample as a whole holds those more often. The source made the active and inactive calls. Rule as the data show it: active = growth inhibition above about 70%; inactive = the rest.

A short description of one test: NCI Yeast Anticancer Drug Screen. Data for the mlh1 rad18 strain (AID 175). The note with it: S. cerevisiae mlh1 rad18 strain growth inhibition; at 50.0 µM (retest, dose inferred, filed as 5.0); stronger effect = higher value. The procedure, abridged: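 Yeast w/ defined DNA-repair lesions; compound exposure; growth vs vehicle controls → % inhibition.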
As for `COc1ccc(N=N/N=c2\sc3cc(Cl)ccc3n2C)cc1`, the growth inhibition was 63% (inactive).
On the same count and under the same terms, under `O=c1ccc2nc3ccccc3ccc-2c1` stands -110% (inactive); under `CC(=O)Nc1ccc(O)c(=O)cc1`, 97% (active).
The same measure, in the same setting: then `CC(=O)Oc1c([N+](=O)[O-])cc(-c2ccccc2)cc1[N+](=O)[O-]`, with 99% (active); and `Cc1cc(O)c(C)c(C)c1N=Nc1ccccc1`, with -119% (inactive); and `CCCCCCCC/C=C\CCCCCCCC(=O)O` (tested in a mixture with another compound), with 96% (active).
On the same count and under the same terms, then `O=S(=O)(Nc1ccc(Cl)cc1)c1ccccc1`, with 63% (inactive); and `COC(=O)[C@@]12OC[C@]34[C@H]([C@@H](O)[C@@H]1O)[C@@]1(C)CC(=O)C(O)=C(C)[C@@H]1C[C@H]3OC(=O)[C@H](OC(=O)C(Cc1ccccc1)NC(=O)OC(C)(C)C)[C@@H]24` (stereo not given in full), with 58% (inactive); and `CSC(=S)n1nc(-c2cccs2)c(N=Nc2ccc(Cl)cc2)c1C(F)(F)F`, with 56% (inactive).
Consider `CCN1C2=NCCN2S(=O)(=O)c2ccccc21`, for which the growth inhibition was 13% (inactive).
The same measure, in the same setting: then `CCCc1cc(-c2ccc(O)c(CCC)c2)ccc1O`, with 99% (active).
On the same count and under the same terms, then `O=[N+]([O-])c1ccc(-c2cccc(Cl)c2)c([N+](=O)[O-])c1`, with 98% (active); and `COC(=O)Oc1nn(C(=O)OC)c(=O)c2ccccc12`, with 54% (inactive).
For `Cc1n(CC(C)C)c2c([n+]1CC(=O)c1ccc([N+](=O)[O-])cc1)C(=O)c1ccccc1C2=O`, the growth inhibition was 96% (active).
Regarding `O=C(c1ccccc1)C1C(c2ccccc2)OP(c2ccccc2)(c2ccccc2)(c2ccccc2)C1c1ccccc1` (stereo not given), the growth inhibition is 99% (active).
The same measure, in the same setting: under `Cc1nc2c(cnn2-c2ccccc2)c(=O)o1` stands -108% (inactive); under `CCOC(=O)C(=O)Nc1nc2c(s1)C(=O)c1ccccc1C2=O`, 94% (active); under `O=C(CCl)OCC(=O)c1ccc(-c2ccccc2)cc1`, 98% (active).
Turning to `ICCCCCCCCCC[n+]1ccc2ccccc2c1`, the growth inhibition is 96% (active).
Turning to `CCC(C)OC(=O)Nc1cccc(Cl)c1` (stereo not given), the growth inhibition is 29% (inactive).
The same measure, in the same setting: under `COc1ccccc1CN1CCCN(Cc2ccccc2OC)C1c1ccccc1F` stands 16% (inactive).
Turning to `ON=C(CC(O)(C(F)(F)Cl)C(F)(F)Cl)CC(O)(C(F)(F)Cl)C(F)(F)Cl`, the growth inhibition was 99% (active).
On the same count and under the same terms, under `COC(=O)Cn1/c(=N\N=C(/C)c2ccc(C)cc2)sc2ccccc21` stands 36% (inactive); under `CCN(CC)CCOc1ccc(NC(=S)Nc2ccc(OCC(C)C)cc2)cc1`, 74% (active); under `CCCCCCCCCCNC(=O)CBr`, 99% (active).
Still for that read-out and setting: under `CN(C)c1ccc(N=Nc2ccc(/C=C3\CCOC3=O)cc2)cc1` stands 3% (inactive).
On the same count and under the same terms, then `CCc1cccc(CC)c1NC(=O)C1=C(C)NC(C)=C(C(=O)Nc2c(CC)cccc2CC)C1c1ccc2c(c1)OCO2`, with 43% (inactive); and `Nc1cc2[nH]c(=O)c3cc(Cl)ccc3c2cc1Cl`, with 95% (active).
As to `COc1ccc(OC(C)=O)c2c1CCC=CC2=O`, the growth inhibition is 95% (active).
For the molecule `COc1ccc(-c2n[nH]c(C(F)(F)F)c2N=NN(C)C)cc1OC`, the growth inhibition is 99% (active).
Same read-out and setting: under `CCC(=NCCCCCCN=C(CC)c1cc(C)cc([N+](=O)[O-])c1O)c1cc(C)cc([N+](=O)[O-])c1O.[Fe]` stands 63% (inactive); under `COc1ccc(CN2CCCN(Cc3ccc(OC)cc3)C2Cc2cc(Cl)ccc2OC)cc1`, 85% (active).
The same measure, in the same setting: then `Cc1cc(Cc2ccc(Cl)cc2)ccc1O`, with 99% (active); and `CNCCN[C@@H]1c2cc3c(cc2[C@@H](c2cc(OC)c(O)c(OC)c2)[C@H]2C(=O)OC[C@@H]21)OCO3`, with 89% (active); and `Cc1cc(NC(=S)SC(C)C)ccc1Br`, with 99% (active).
For `CC1CC2(C)ON=C(c3ccccc3)N2c2ccccc2S1` (stereo not given), the growth inhibition is 98% (active).
Still for that read-out and setting: then `O=C(Cc1ccccc1)OC(C(=O)c1ccccc1)c1ccccc1` (stereo not given), with 92% (active); and `Nc1ccc2ccccc2c1N=Nc1ccccc1`, with 92% (active).
On to `Clc1ccc(C(c2ccc(Cl)cc2)c2cncnc2)cc1`, for which the growth inhibition was 97% (active).
`OC(C(=Nc1ccccc1)c1ccccc1)c1ccccc1` (stereo not given): the growth inhibition is 99% (active).

The test is the same for the next values; noted with them: S. cerevisiae mlh1 rad18 strain growth inhibition; at 50.0 µM; stronger effect = higher value.
As for `COc1ccc(N=N/N=c2\sc3cc(Cl)ccc3n2C)cc1`, the growth inhibition was 38.2% (inactive).
For `O=c1ccc2nc3ccccc3ccc-2c1`, the growth inhibition is 62.5% (inactive).
Regarding `CC(=O)Nc1ccc(O)c(=O)cc1`, the growth inhibition was 97.2% (active).
On the same count and under the same terms, then `CC(=O)Oc1c([N+](=O)[O-])cc(-c2ccccc2)cc1[N+](=O)[O-]`, with 84.6% (active); and `Cc1cc(O)c(C)c(C)c1N=Nc1ccccc1`, with 87.5% (active).
As for `CCCCCCCC/C=C\CCCCCCCC(=O)O` (tested in a mixture with another compound), the growth inhibition is 97.1% (active).
For the molecule `O=S(=O)(Nc1ccc(Cl)cc1)c1ccccc1`, the growth inhibition is 45.5% (inactive).
Regarding `COC(=O)[C@@]12OC[C@]34[C@H]([C@@H](O)[C@@H]1O)[C@@]1(C)CC(=O)C(O)=C(C)[C@@H]1C[C@H]3OC(=O)[C@H](OC(=O)C(Cc1ccccc1)NC(=O)OC(C)(C)C)[C@@H]24` (stereo not given in full), the growth inhibition was -65.6% (inactive).
Consider `CSC(=S)n1nc(-c2cccs2)c(N=Nc2ccc(Cl)cc2)c1C(F)(F)F`, for which the growth inhibition was 96.1% (active).
For the molecule `CCN1C2=NCCN2S(=O)(=O)c2ccccc21`, the growth inhibition is -5.3% (inactive).
On the same count and under the same terms, then `CCCc1cc(-c2ccc(O)c(CCC)c2)ccc1O`, with 99.2% (active).
Regarding `O=[N+]([O-])c1ccc(-c2cccc(Cl)c2)c([N+](=O)[O-])c1`, the growth inhibition is 97.9% (active).
Still for that read-out and setting: then `COC(=O)Oc1nn(C(=O)OC)c(=O)c2ccccc12`, with 86.5% (active).
In the case of `Cc1n(CC(C)C)c2c([n+]1CC(=O)c1ccc([N+](=O)[O-])cc1)C(=O)c1ccccc1C2=O`, the growth inhibition is 90.2% (active).
The same measure, in the same setting: under `O=C(c1ccccc1)C1C(c2ccccc2)OP(c2ccccc2)(c2ccccc2)(c2ccccc2)C1c1ccccc1` (stereo not given) stands 99.8% (active); under `Cc1nc2c(cnn2-c2ccccc2)c(=O)o1`, 50.6% (inactive); under `CCOC(=O)C(=O)Nc1nc2c(s1)C(=O)c1ccccc1C2=O`, 96.3% (active).
The same measure, in the same setting: then `O=C(CCl)OCC(=O)c1ccc(-c2ccccc2)cc1`, with 32.4% (inactive); and `ICCCCCCCCCC[n+]1ccc2ccccc2c1`, with 90.5% (active); and `CCC(C)OC(=O)Nc1cccc(Cl)c1` (stereo not given), with 78.8% (active).
The same measure, in the same setting: under `COc1ccccc1CN1CCCN(Cc2ccccc2OC)C1c1ccccc1F` stands 41% (inactive); under `ON=C(CC(O)(C(F)(F)Cl)C(F)(F)Cl)CC(O)(C(F)(F)Cl)C(F)(F)Cl`, 99.5% (active).
As for `COC(=O)Cn1/c(=N\N=C(/C)c2ccc(C)cc2)sc2ccccc21`, the growth inhibition was 40.6% (inactive).
Same read-out and setting: under `CCN(CC)CCOc1ccc(NC(=S)Nc2ccc(OCC(C)C)cc2)cc1` stands 80.9% (active); under `CCCCCCCCCCNC(=O)CBr`, 94% (active).
The same measure, in the same setting: under `CN(C)c1ccc(N=Nc2ccc(/C=C3\CCOC3=O)cc2)cc1` stands 12.4% (inactive); under `CCc1cccc(CC)c1NC(=O)C1=C(C)NC(C)=C(C(=O)Nc2c(CC)cccc2CC)C1c1ccc2c(c1)OCO2`, 87.5% (active); under `Nc1cc2[nH]c(=O)c3cc(Cl)ccc3c2cc1Cl`, 61.2% (inactive).
As for `COc1ccc(OC(C)=O)c2c1CCC=CC2=O`, the growth inhibition is 74% (active).
With `COc1ccc(-c2n[nH]c(C(F)(F)F)c2N=NN(C)C)cc1OC`, the growth inhibition is 99.6% (active).
Still for that read-out and setting: under `CCC(=NCCCCCCN=C(CC)c1cc(C)cc([N+](=O)[O-])c1O)c1cc(C)cc([N+](=O)[O-])c1O.[Fe]` stands 80.8% (active); under `COc1ccc(CN2CCCN(Cc3ccc(OC)cc3)C2Cc2cc(Cl)ccc2OC)cc1`, 77.8% (active); under `Cc1cc(Cc2ccc(Cl)cc2)ccc1O`, 47.9% (inactive).
As to `CNCCN[C@@H]1c2cc3c(cc2[C@@H](c2cc(OC)c(O)c(OC)c2)[C@H]2C(=O)OC[C@@H]21)OCO3`, the growth inhibition is 87.8% (active).
Still for that read-out and setting: then `Cc1cc(NC(=S)SC(C)C)ccc1Br`, with 99.3% (active); and `CC1CC2(C)ON=C(c3ccccc3)N2c2ccccc2S1` (stereo not given), with 83.7% (active); and `O=C(Cc1ccccc1)OC(C(=O)c1ccccc1)c1ccccc1` (stereo not given), with -3.1% (inactive).
Take `Nc1ccc2ccccc2c1N=Nc1ccccc1`: the growth inhibition is 97.6% (active).
For the molecule `Clc1ccc(C(c2ccc(Cl)cc2)c2cncnc2)cc1`, the growth inhibition is 86.8% (active).
The same measure, in the same setting: under `OC(C(=Nc1ccccc1)c1ccccc1)c1ccccc1` (stereo not given) stands 99.1% (active).
